Experimental data reported in the supplement of paper PMC13380429.

Assays:
[1] = system: Vero E6 infected with SARS-CoV-2; assay: morphology score (similarity to uninfected cells); higher = more like uninfected cells; conditions: 24 h
[2] = system: Vero E6 infected with SARS-CoV-2; assay: SARS-CoV-2 infection rate relative to infected DMSO; higher = more infection, active = 60 or less; conditions: 24 h

SMILES	morphology score [1]	SARS-CoV-2 infection rate [2]
CNS(=O)(=O)Nc1nccc(Cc2c(C)c3ccc(Oc4ncccn4)cc3oc2=O)c1F (0.833333 µM)	-0.0748	113% (inactive)
CN1CCCN=C1COC(=O)C(O)(c1ccccc1)C1CCCCC1 (configuration not stated) [oxyphencyclimine] (10 µM)	0.0243	101% (inactive)
CCCN(CCc1cccs1)[C@H]1CCc2c(O)cccc2C1 [rotigotine] (10 µM)	-0.0144	96.5% (inactive)
C[C@]12CCC(=O)C=C1[C@@H]1C[C@@H]1[C@H]1[C@@H]3[C@@H]4C[C@@H]4[C@@]4(CCC(=O)O4)[C@@]3(C)CC[C@@H]12 [drospirenone] (10 µM)	0.176	101% (inactive)
COc1cc2nc(N3CCN(C(=O)c4ccco4)CC3)nc(N)c2cc1OC [prazosin] (10 µM)	-0.0585	107% (inactive)
Nc1ncnc2c1ncn2[C@@H]1O[C@H](CO)[C@@H](O)[C@H]1O [adenosine] (10 µM)	0.0109	109% (inactive)
c1cc2c(cc1[C@H]1OC[C@H]3[C@@H]1CO[C@@H]3c1ccc3c(c1)OCO3)OCO2 [sesamin] (10 µM)	-0.0737	120% (inactive)
O=C(c1cc2ccccc2o1)N1CCN(Cc2ccccc2)CC1 [befuraline] (10 µM)	-0.00895	106% (inactive)
CC(=O)OC[C@H]1O[C@@H]([S-])[C@H](OC(C)=O)[C@@H](OC(C)=O)[C@@H]1OC(C)=O.CCP(CC)CC.[Au+] [auranofin] (0.833333 µM)	0.3	79% (inactive)
O=C(NCC1(N2CCN(c3ccccc3)CC2)CCOCC1)c1cccnc1Sc1ccccc1 (10 µM)	-0.047	112% (inactive)
CC(C)[C@@]1(NC(=O)[C@@H]2C[C@@H]3c4cccc5[nH]cc(c45)C[C@H]3N(C)C2)O[C@@]2(O)[C@@H]3CCCN3C(=O)[C@H](Cc3ccccc3)N2C1=O [dihydroergocristine] (10 µM)	-0.123	117% (inactive)
CS(=O)(=O)c1ccc(Cn2c3c(c4cc(F)cc(F)c42)CCCC3CC(=O)O)cc1 (configuration not stated) (10 µM)	0.144	90% (inactive)
Cc1cc(-c2nncc3c(C(C)(C)C)c(OCc4ncnn4C)nn23)no1 (10 µM)	0.149	95% (inactive)
COc1ccc(-c2cc(=O)c3c(OC)c(OC)c(OC)c(OC)c3o2)cc1OC [nobiletin] (10 µM)	0.322	110% (inactive)
COc1cc(C(C)=O)ccc1O [apocynin] (10 µM)	0.331	97% (inactive)
CC(=O)O[C@H]1C(=O)[C@@]2(C)[C@H]([C@H](OC(=O)c3ccccc3)[C@]3(O)C[C@H](OC(=O)[C@H](O)[C@@H](NC(=O)c4ccccc4)c4ccccc4)C(C)=C1C3(C)C)[C@]1(OC(C)=O)CO[C@@H]1C[C@@H]2O [paclitaxel] (10 µM)	0.00639	108% (inactive)
CC(C)(C)CC(C)(C)c1ccc(O)c(Cc2ccc(Cl)cc2Cl)c1 [clofoctol] (10 µM)	0.121	94% (inactive)
Cc1ncc(C[n+]2csc(CCO)c2C)c(N)n1 [thiamine] (10 µM)	0.119	96.5% (inactive)
COc1ccc(Nc2ncnc3ccc(OC)cc23)cc1 (10 µM)	-0.228	122% (inactive)
O=C(CN1CCNCC1)NC1CCCCC1 [esaprazole] (10 µM)	0.0266	104% (inactive)
NC(=O)C1=CN([C@@H]2O[C@H](COP(=O)(O)OP(=O)(O)OC[C@H]3O[C@@H](n4cnc5c(N)ncnc54)[C@H](O)[C@@H]3O)[C@@H](O)[C@H]2O)C=CC1 [coenzyme-I] (10 µM)	0.00507	103% (inactive)
O=C1NC(=O)c2cc(Nc3ccc(F)cc3)c(Nc3ccc(F)cc3)cc21 (10 µM)	0.329	77.5% (inactive)
Cc1nc2c([nH]1)-c1ccccc1N(C(=O)c1ccc(NC(=O)c3ccccc3-c3ccccc3)cc1)CC2 [conivaptan] (10 µM)	0.193	107% (inactive)
CCc1cc2c(c(CC)n1)CCC(=O)N2Cc1ccc(-c2ccccc2-c2nnn[nH]2)cc1 (10 µM)	0.264	98.5% (inactive)
CC(=O)Oc1cccc(C(=O)O)c1OC(C)=O [dipyrocetyl] (10 µM)	0.209	85% (inactive)
CCCCCN(C)CCC(O)(P(=O)(O)O)P(=O)(O)O [ibandronate] (10 µM)	-0.0259	111% (inactive)
